Measurements reported in PubChem BioAssay (Tox21).
Records with an inconclusive call do not appear. Unmarked numbers belong to inactive results. Calls of active or inactive are those of the source. Calls come from the whole dose curve; as a rule, active = well fitted cell-killing curve with a large enough effect in the repeat runs; inconclusive = weak or mixed curves, or effect the other way; inactive = flat fitted curve, though single readings scatter.

assay: qHTS assay to identify small molecule agonists of the sonic hedgehog signaling (Shh) pathway - cell viability counter screen (AID 1259366); details: NIH/3T3 Gli1-Luc viability, CellTiter-Fluor, 24 h; series mostly up to 92.4 µM; viability change, negative = cytotoxic: at the top concentration; note: nearly all actives have a fitted effect of over 50% in size
From the text: National Center for Advancing Translational Sciences [NCATS]
NIH Chemical Genomics Center [NCGC]
U.S. Environmental Protection Agency [EPA]
National Institutes of Environmental Health Sciences [NIEHS]
National Toxicology Program [NTP]
U.S. Food and Drug Administration [FDA]
The sonic hedgehog (Shh) pathway is essential for normal embryonic development. Dysregulation of the Shh pathway can cause severe developmental defects in organs. Therefore chemicals that interfere with the pathway are potential developmental toxicants. A cell line designated 3T3Gli1-Luc (DMB/OARSA/CFSAN/FDA, Laurel, MD), a NIH/3T3 derived clone containing stably integrated Gli1-Luc reporter is used to detect chemical interference of the Shh pathway, by changes in the expression of the firefly Luc gene under the control of the Gli1 transcriptional response element. This cell line was used to screen Tox21 libraries for identifying and prioritizing the potential developmental toxicants that interfere Shh pathway. The cytotoxicity of the compounds was tested in parallel by measuring the cell viability using CellTiter-Fluor assay system (Promega, Madison, WI) in the same wells.
Tox21 Assay Protocol Summary:
3T3 Gli1-Luc cells were dispensed at 2,000 per well in 5uL of culture medium into white solid bottom 1536-well plates (Greiner Bio-One, Monroe, NC) using a Multidrop Combi (Thermo Scientific, Waltham, MA) dispenser. The assay plates were incubated at 37 C and 5% CO2 for 4hr, and then 23nL of compounds dissolved in DMSO and positive control were transferred using a Pintool station (Wako, San Diego, CA). The assay plates were incubated at 37C and 5% CO2 for 24hr. For viability read, after 23hr of compound treatment, 1uL of CellTiter-Fluor reagent (Promega Corporation, Madison, WI) was added to each well of the assay plates using Flying Reagent Dispenser (FRD, Aurora Discovery, San Diego, CA) and incubated the assay plates at 37C for 1hr. The fluorescence signal was quantified using a ViewLux plate reader (Perkin Elmer, Shelton, CT).
% is set by controls: 0 for no effect and ±100 for the full control effect; potency is the fitted concentration of half-maximal effect.

| Compound | viability change, negative = cytotoxic | Potency |
| --- | --- | --- |
| Cc1ccccc1C(=O)Nc1cccc(OC(C)C)c1 | 8.61% | – |
| O=[N+]([O-])c1ccccc1CCl | 4.11% | – |
| O=C(NCc1cccnc1)Nc1ccc([N+](=O)[O-])cc1 | 8.67% | – |
| C=CC(=O)OCC(C)C | 0.599% | – |
| NCC(CC(=O)O)c1ccc(Cl)cc1 (stereo not given) | 4.25% [at 0.349 µM] | – |
| O=C(CCl)c1ccc(Cl)cc1Cl | – | 33.5 µM (active) |
| COC(N)=O | 0.887% | – |
| CC(C)(OO)c1ccccc1 | 0.114% | – |
| Cn1sc(Cl)cc1=O | 4.78% | – |
| CC(C)N(C(=O)COc1nnc(C(F)(F)F)s1)c1ccc(F)cc1 | -9.19% | – |
| COc1nn(C(=O)NS(=O)(=O)c2ccccc2OC(F)(F)F)c(=O)n1C | -2.58% | – |
| CO/N=C(/C(=O)OC)c1ccccc1COc1ccccc1C | 4.88% | – |
| O=C(O)C1(c2ccc3c(c2)OC[C@H](Cc2ccc(-c4ccccc4)cc2)[C@H]3O)CCCC1 | 6.48% | – |
| CC(Cl)Cl | -0.767% | – |
| COP(=O)(OC)O/C(=C/Cl)c1cc(Cl)c(Cl)cc1Cl | 5.22% | – |
| CC1C(=O)C[C@]2(C(C)C)C[C@H]12 (stereo not given in full) | 0.811% | – |
| CNC(C)Cc1ccccc1OC (stereo not given) | -4.23% [at 42.5 µM] | – |
| C/C(=C\c1ccccc1)[N+](=O)[O-] | – | 15.4 µM (active) |
| Oc1ccc(Cl)c(Cl)c1Cl | -3.46% | – |
| CO[C@@H]1[C@H](OC(=O)NC(=O)CCl)CC[C@]2(CO2)[C@H]1[C@@]1(C)O[C@@H]1CC=C(C)C | -8.47% [at 19 µM] | – |

| Compound | viability change, negative = cytotoxic | Potency |
| --- | --- | --- |
| Cc1ccc(N)cc1C | -5.11% | – |
| BrCC(Br)C1CCC(Br)C(Br)C1 (stereo not given) | -16.9% | – |
| N#C/C(N)=C(/N)C#N | 4.58% | – |
| CCOP(=S)(OCC)SCn1nnc2ccccc2c1=O | 11.5% | – |
| CCCN(CCCl)c1c([N+](=O)[O-])cc(C(F)(F)F)cc1[N+](=O)[O-] | 12.8% | – |
| C#CCOC(C(=O)OCCN(C)C)(c1ccccc1)c1ccccc1 | -3.01% [at 42.5 µM] | – |
| CCOP(O)OCC | 5.54% | – |
| Brc1ccc(Oc2ccccc2)cc1 | 0.999% | – |
| c1ccc(C2CC2)c(OCC2=NCCN2)c1 | -0.768% [at 42.5 µM] | – |
| CCCCCCCCOC(=O)c1ccc(C(=O)OCCCCCCCC)c(C(=O)OCCCCCCCC)c1 | 1.95% | – |
| CN(C)c1ccc(N(C)C)cc1 | – | 24.4 µM (active) |
| N#Cc1ccc(Cl)cc1 | -1.56% | – |
| O=C=Nc1ccc(Cl)cc1 | 2.94% | – |
| IC(I)=C(I)I | – | 7.7 µM (active) |
| Cc1ccccc1CCl | -7.55% | – |
| ClCc1cccc(Cl)c1 | -7.57% [at 42.5 µM] | – |
| CC(=O)c1cc2c(cc1C)C(C)(C)C(C)CC2(C)C (stereo not given) | -22.6% | – |
| O=NN1CCNCC1 | 5.95% | – |
| O=C(OC1CCCCC1)c1ccccc1C(=O)OC1CCCCC1 | -23.9% | – |
| O=C1C(Cl)C(CCl)CN1c1cccc(C(F)(F)F)c1 (stereo not given) | -6.37% | – |
